HCMV inh = inhibitors of human cytomegalovirus; HFF cells, HCMV-luciferase reporter, 72 h; active compounds read low; activity change, negative = inhibition, % at 57.5 µM; hit rate 4.5% among 410,000; AID 1259415; in the data active means activity change below about -60%; inconclusive means no clear call, values can overlap the other calls; inactive means above about -39%
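Steps: HFFs plated, 16 h 37C; compounds added; HCMV-luciferase added to MOI 1 PFU/cell; 72 h 37C; OneGlo reagent, 5 min room temperature; luminescence read, normalized to controls.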
FMDV inh = blocks foot and mouth disease virus; Potency, µM (top dose mostly 57.9 µM), hits mostly inhibitors; hit rate 1.2% among 410,000; FMDV antiviral cell-based qHTS; calls by dose curve; tested in HEK293T cells; further: read-out not given here; nearly all actives have a fitted effect of over 45% in size
SARS PLpro yeast = blocks SARS-CoV papain-like protease in a yeast assay | S. cerevisiae expressing SARS-CoV PLpro, growth rescue | Potency, µM (titrated, usually from 32.9 µM), hits mostly activators | hit rate 0.19% among 330,000 | AID 485353; calls by dose curve; further: nearly all actives have a fitted effect of over 55% in size
MARV entry inh = blocks Marburg virus binding to or entry into cells; Marburg virus pseudotyped entry inhibition, cell reporter; Potency, µM (series often up to 37.8 µM), hits mostly inhibitors; hit rate 1.8% among 300,000; AID 540276; calls by dose curve; tested in HEK293 cells
HCV inh = blocks hepatitis C virus. Huh7.5.1 HCVcc-Cre infection, luciferase reporter, 44 h. Potency, µM (doses to about 41.8 µM), hits mostly inhibitors. hit rate 3.4% among 340,000; active means well fitted inhibition curve with a large enough effect; inconclusive means small, poorly fitted or top-dose-only effect, or another doubt; inactive means no such curve, though single readings can be large or run the other way
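Seed cells (1,000/well) for 4 h; treat with compound and infect with HCVcc-Cre, moi about 0.5. Incubate 44 h, then detect luciferase activity.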
Lassa entry inh = blocks Lassa virus binding to or entry into cells; Lassa virus pseudotype entry inhibition, cell reporter; Potency, µM (highest dose often 37.9 µM), hits mostly inhibitors; hit rate 1.2% among 300,000; AID 540256; calls by dose curve; tested in HEK293 cells; further: nearly all actives have a fitted effect of over 50% in size
Hits are given with their value; - = inactive; ? = inconclusive; . = no result shown. Rows were chosen to be rich in hits. Some 8% of all compounds tested hit in one or more screens of this group.

SMILES	HCMV inh	FMDV inh	SARS PLpro yeast	MARV entry inh	HCV inh	Lassa entry inh
CCOC(=O)C1(Cc2cccc(F)c2)CCN(Cc2cn(CC)nc2C)CC1	-	-	-	?	?	-
Cc1cc(C)c2nc(NC(=O)c3ccc(S(=O)(=O)N4CCC(C)CC4)cc3)sc2c1	-	-	.	.	.	-
FC(F)(F)c1cc(-c2ccccc2)nc(-n2cc(Cl)cn2)n1	-60.1	?	-	.	?	.
CN(CCO)C(=O)c1cn(C2CCCN(Cc3ccc4ccccc4c3)C2)nn1 (stereo not given)	.	-	.	.	.	.
C[C@@H]1CN(C2CCN(S(=O)(=O)c3ccc4ccccc4c3)CC2)C[C@H](C)O1	.	.	.	-	.	.
Cc1cc(C)nc(NS(=O)(=O)c2ccc(NC(=O)c3ccc(S(=O)(=O)N4CC(C)OC(C)C4)cc3)cc2)n1 (stereo not given)	-	-	-	-	-	-
COc1cc(OC)cc(N(C(=O)C2COc3ccccc3O2)C(C(=O)NC2CCCCC2)c2ccc(O)cc2)c1 (stereo not given)	-77	-	-	?	?	?
Cc1nn(CCC(=O)NNC(=S)Nc2ccc(F)cc2)c(C)c1Br	-	-	-	-	-	?
CCN1C(=O)NC(CCc2ccccc2)C(C(=O)OC)=C1C (stereo not given)	.	.	.	-	.	.
CCCSc1ncc(Cl)c(C(=O)Nc2c(C(=O)c3ccc(F)cc3)oc3ccccc23)n1	-	-	.	-	.	-
COc1cnc(-c2ccccn2)nc1Oc1cccc(C(F)(F)F)c1	-99	.	-	.	.	.
CC(C)Cc1nc2cc(NS(=O)(=O)N(C)C)cc(C(=O)N3CCOc4ccccc4C3)c2n1C	.	-	.	.	.	.
COC(=O)c1ccc(C(=O)OC)c(NC(=O)c2ccc(-c3ccccc3)s2)c1	-	-	.	-	.	-
Cc1ccc(-c2cc(C(=O)Nc3nccs3)c3ccccc3n2)c(C)c1	-87	?	-	?	10µM	?
CCC(=O)c1cc2c(cc1NC(=O)C(C)C)OCCO2	-	-	-	-	6.3µM	-
COCC=CC1=CC2=CC(=O)C(C)(OC(=O)c3cnc4ccccc4n3)C(=O)C2=CN1CC1CC1 (stereo not given)	.	.	.	-	.	.
Cc1cc(C)n(/N=C/c2cccs2)c(=O)c1C#N	-76	-	-	-	-	-
Cc1nn2c(CN(C(=O)COc3ccccc3)c3ccccc3)nnc2c2ccccc12	-67.8	-	-	-	-	-
Cc1ccc(Cl)cc1NC(=O)c1cnn2c1NC(c1ccco1)CC2C(F)(F)F (stereo not given)	?	?	-	?	25µM	?
O=C1C=CC2=C3c4cc(O)c(O)cc4C[C@]3(O)COC2=C1	.	-	.	.	.	.
O=C(Cn1cc(C(=O)C2CCCCC2)c2ccccc21)Nc1ccccc1Cl	-	-	.	-	.	-
COc1ccc(C(=O)N(O)c2ccccc2)cc1	.	-	.	.	.	.
O=C(COc1ccccc1)Nc1ccccc1C(=O)OCc1cc(=O)n2nc(C3CC3)sc2n1	-	-	.	.	.	-
CC(=O)c1ccc(N2CCN(C(=O)c3cc4c(-c5ccccc5F)nn(C)c4s3)CC2)cc1	-	?	-	.	14µM	.
COc1ccc(NC(=O)C2CCCN(S(=O)(=O)c3ccc(C)cc3)C2)cc1OC (stereo not given)	-	22µM	-	?	-	-
SMILES	HCMV inh	FMDV inh	SARS PLpro yeast	MARV entry inh	HCV inh	Lassa entry inh
CCOC(=O)c1c(S(=O)(=O)N2CCCC(C(=O)Nc3cccc(C#N)c3)C2)c(C)n(C)c1C (stereo not given)	-	-	.	.	.	-
CC(NC(=O)c1ccc(F)cc1)c1nc2ccccc2[nH]1 (stereo not given)	-	-	.	-	.	-
CCOC(=O)C1(CCOc2ccccc2)CCN(Cc2ccc(-n3cccn3)cc2)CC1	-61	?	-	.	2.5µM	.
C=CCN1C(=O)[C@]2(O[C@H](C)CC3=CCCC32)c2c(Br)cccc21 (stereo not given in full)	.	.	.	-	.	?
COc1cc(OC)cc(C(=O)N2CCN(C(=O)COc3ccccc3)CC2)c1	-	-	.	-	.	-
COC(=O)CCS(=O)(=O)c1nc(-c2ccccc2)cc(C(F)(F)F)n1	.	15.8µM	-	?	?	23.1µM
CCOC(=O)C(=N/O)/C(C)=N/NC(=O)C(=O)Nc1ccc(Cl)cc1	-	?	-	.	11.2µM	.
COc1cnc(-c2ccccn2)nc1Oc1ccccc1	-	-	-	?	-	-
Cc1ccc2ccc3cc(C(=O)N4CCN(c5ccccc5)CC4)nc3c2[nH]1	-	?	.	.	.	?
COc1ccc(Nc2nc(-c3cccs3)cs2)c(OC)c1	-	-	-	-	10µM	-
COc1cccc(Cn2c(CNC(=O)CCc3ccccc3)nc3cccnc32)c1	-	-	.	.	.	?
CCc1ccc(C(=O)CCC(=O)Nc2cccc(S(=O)(=O)N3CCCCC3)c2)cc1	-	-	-	?	10µM	-
COC(=O)c1c(C)[nH]c(C(=O)OCc2csc(CC(=O)Nc3ccccc3C)n2)c1C	-	-	-	10µM	?	-
CCCCN1C(C(=O)c2ccccc2)=C(OC(=O)CC)c2ccccc2S1(=O)=O	-107.3	-	.	7.94µM	.	?
CCOc1ccc(N(CC)C(=O)Cn2cnc3sc(C)c(S(=O)(=O)N4CCN(c5ncccn5)CC4)c3c2=O)cc1	-	-	.	-	.	-
O=[N+]([O-])c1ccc(O)c2ncccc12	-99	-	-	?	?	?
O=C(CCc1nc2cccnc2n1Cc1ccccc1)NCc1cccc(Cl)c1	-	-	.	?	.	-
CCN1C(=O)[C@H]2[C@H]3[C@H](O)[C@H](O)C/C(=N/NC(=O)OCc4ccccc4)[C@@H]3CC[C@@H]2C1=O	.	.	.	-	.	.
Cc1c(CN2CCOc3ccc(C(C)(O)COc4ccccc4)cc3C2)cnn1C (stereo not given)	.	-	.	.	.	.
CCc1c(-c2ccc(Cl)cc2)ncn1CCc1ccccc1OC	-	.	.	.	.	.
COc1ccc(NC(=O)c2cc3c(Cl)nc4ccccc4c3s2)cc1OC	-82.9	?	-	?	?	-
Cc1ccc(C2=NC(=O)/C(=C/c3cc(O)c(O)c(Br)c3)S2)cc1	-	?	6.31µM	?	-	-
COc1ccccc1CNc1nc(NCC2CC2)nc2ccsc12	-70.2	25.1µM	.	.	.	.
Nc1nc(Nc2cccc(Cl)c2)nc(NCc2ccco2)c1[N+](=O)[O-]	-	?	-	5.6µM	?	?
CN(CC(=O)Nc1cccc(S(=O)(=O)N2CCCC2)c1)CC(=O)Nc1ccc(F)c(F)c1F	-	-	.	?	?	?
CC(=O)c1c(C)[nH]c(C(=O)COc2cc(C)ccc2C(C)C)c1C	?	-	-	?	5.6µM	?
Cc1ccc(Cn2c(CNC(=O)Cc3cccc([N+](=O)[O-])c3)nc3cccnc32)cc1	-	-	.	.	.	-
COc1ccc(CC(N)c2csc(NC(=O)c3ccccc3)n2)cc1 (stereo not given)	-	-	.	.	.	.
Cc1cc(CN2CCN(c3cccc(C)c3C)CC2)cs1	-69	-	.	.	.	-
